Counter-ions that a name gives are not always drawn. ± gives the standard deviation of the averaged measurements. A value given as a limit tells only on which side of the number the result lay.

The assay relates to Toxoplasma gondii RH (in HFF). The assay is described as follows: parasite growth relative to the screen mean (all compounds = 100%); higher = less inhibition of parasite growth. To be noted: 5 µM; 72 h; oxygen 21 %. The procedure, abridged: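 Values give growth relative to the screen mean. The screen mean (all compounds) is set at 100%, and two screens were averaged. Compounds at 5 µM final were placed on confluent human foreskin fibroblasts, which were infected within 2 h with RH β-Gal–GFP Toxoplasma (MOI 1:5) and kept 72 h at 21% O2 before a CPRG β-Gal readout against in-plate standard curves.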
Compound `CC(=O)N[C@@H](CC(=O)N[C@@H](CCC(=O)O)C(=O)O)C(=O)O` [Spaglumic acid] showed a parasite growth of 131 ± 6.6%.

In the case of `CC(C)(C)NC[C@H](O)COc1nsnc1N1CCOCC1` [(S)-Timolol maleate], the parasite growth came out at 119 ± 1.7%.

On to `CCCCCCCC/C=C\CCCCCCCC(=O)N[C@@H](CO)Cc1ccc(O)cc1`, for which the parasite growth amounted to 171 ± 11%.

The compound `Cc1c(C(=O)NN2CCCCC2)nn(-c2ccc(Cl)cc2Cl)c1-c1ccc(I)cc1` registered a parasite growth of 45.2 ± 3%.

For the compound `c1ccc(COCCCc2c[nH]cn2)cc1` [Proxyfan Oxalate], the parasite growth is 112 ± 18%.

`Nc1nc(Cl)nc2c1ncn2[C@@H]1O[C@H](CO)[C@@H](O)[C@@H]1F` [Clofarabine] yielded a parasite growth of 67.9 ± 2.8%.

In turn, `Clc1ccccc1CNCC1CCC(CNCc2ccccc2Cl)CC1` (centres undefined) had a parasite growth of 38.9 ± 23%.

Take `Cc1nc2c(O)cccc2c(=O)[nH]1`: the parasite growth was found to be 122 ± 24%.

`Cc1cccc(Nc2cc(Cl)nc(SCC(=O)O)n2)c1C` displayed a parasite growth of 108.5 ± 0.57%.

`Cc1ccccc1C(=O)c1ccc(Nc2ccc(Br)cc2N)cc1Cl`: the parasite growth was 172 ± 48%.

`CCc1cc(C(C)=O)c(O)cc1OCCCCCC(C)(C)c1nn[nH]n1` displayed a parasite growth of 111 ± 4.1%.

The compound `COC(=O)C1=C(C)NC(C)=C([N+](=O)[O-])[C@H]1c1ccccc1C(F)(F)F` returned a parasite growth of 153 ± 8.1%.

`COC(=O)[C@H](NC(=O)c1cc(-c2ccccc2)nc2ccccc12)c1ccccc1` showed a parasite growth of 112.7 ± 0.18%.

`Cc1oncc1C(=O)Nc1ccc(C(F)(F)F)cc1` [Leflunomide]: the parasite growth came out at 106 ± 61%.

Compound `COc1ccc(C(=O)Nc2sc3c(c2C(N)=O)CCCC3)cc1OC` yielded a parasite growth of 112 ± 5.8%.

`CCCCCCCC/C=C\CCCCCCCC(=O)NCCO` [Oleylethanolamide]: the parasite growth worked out at 135 ± 21%.

Take `CC(C)NCC(O)COc1ccc(CC(N)=O)cc1` (racemic) [(RS)-Atenolol]: the parasite growth came to 103 ± 7.6%.

As to `Oc1ccc(/C=C/c2cc(O)cc(O)c2)cc1` [Resveratrol], the parasite growth amounted to 112 ± 56%.

As for `CCCCCCCCCCCCCCCCn1cc[n+](Cc2ccccc2)c1C`, the parasite growth is below 0%.

`COC(=O)C1=C(C)NC(C)=C(C(=O)OC(C)C)C1c1cccc2nonc12` (centres undefined) [Isradipine] came in with a parasite growth of 43.3 ± 5.6%.

Compound `O=c1nc2ccccc2c2n1CC(CN1CCN(c3ccccc3)CC1)N2` (centres undefined) came in with a parasite growth of 120 ± 2.4%.

As for `CCSC(=N)N` [EIT hydrobromide], the parasite growth was determined as 166 ± 23%.

As for `O=[N+]([O-])c1cccc2c[nH]nc12`, the parasite growth is 97.2 ± 10%.

In the case of `CCOC(=O)c1ncn2c1CN(C)C(=O)c1cc(F)ccc1-2` [Flumazenil], the parasite growth is 84.5 ± 15%.

`CCCOc1ccc(Br)cc1-c1cc(-c2ccc(Cl)cc2)[nH]c1-c1ccncc1`: the parasite growth was determined as 37 ± 9%.

As for `Cc1nnc(-c2ccc3occ(-c4ccc([S+](C)[O-])cc4)c3c2)o1` (centres undefined), the parasite growth was 83.7 ± 4.5%.

`CCCCc1nc2ccn(Cc3cccs3)c(=O)c2n1Cc1ccc(-c2ccccc2-c2nn[nH]n2)cc1` registered a parasite growth of 104 ± 12%.

Compound `c1ccc(-c2n[nH]c3c2oc2ccccc23)cc1` had a parasite growth of 103 ± 32%.

`CC[C@@H]1C(=O)OC[C@@H]1Cc1cncn1C` [Pilocarpine hydrochloride] had a parasite growth of 76.5 ± 19%.

In turn, `CC(=O)NCC(=O)N[C@H](CCC(=O)O)C(=O)O` [N-Acetylglycyl-D-glutamic acid] displayed a parasite growth of 132 ± 22%.

With `CC1(C)O[C@@H]2[C@@H](CO[C@@]3(COS(N)(=O)=O)OC(C)(C)O[C@@H]23)O1` [Topiramate], the parasite growth was determined as 112 ± 8.3%.

As for `COC(=O)C1=C(C)NC(C)=C([N+](=O)[O-])C1c1ccccc1C(F)(F)F` (racemic), the parasite growth came to 167 ± 8.8%.

`O=C(Nc1ccccc1)C12CC1C(=NO)c1ccccc1O2` (centres undefined) displayed a parasite growth of 77.3 ± 29%.

`CCCCCCN(CCCCCC)C(=O)Cc1c(-c2ccc(F)cc2)[nH]c2ccccc12` gave a parasite growth of 151 ± 28%.

The compound `O=C(O)/C=C/c1ccc(Cn2ccnc2)cc1` [Ozagrel hydrochloride] came in with a parasite growth of 119 ± 3.2%.

As for `COc1ccc2[nH]c(-c3ccccc3)c(CCNC(C)=O)c2c1` [2-Phenylmelatonin], the parasite growth amounted to 149 ± 20%.

For `O=C(O)Cn1c(C(=O)Nc2nc(-c3ccccc3Cl)cs2)cc2ccccc21`, the parasite growth came out at 133 ± 2.8%.

The compound `CCOC(=O)c1cnc2c(cnn2CC)c1NN=C(C)C` [Etazolate hydrochloride] registered a parasite growth of 127 ± 21%.

In turn, `COc1cc2ncn(-c3cc(OCc4ccccc4C(F)(F)F)c(C(N)=O)s3)c2cc1OC` gave a parasite growth of 93.1 ± 20%.

These data come from the supplement of paper PMC4894684.
